Hit rate of the full screen: of about 420,000 compounds, about 64,000 (15%) were called active. Not shown: some 27% with an inconclusive outcome. Only a sample is shown. A number with no mark means an inactive call. The call rests on the fitted dose curve; in most records, active means well fitted inhibition curve with a large enough effect; inconclusive means small, poorly fitted or top-dose-only effect; inactive means flat fitted curve, though single readings scatter.
Assay: qHTS for Inhibitors of human tyrosyl-DNA phosphodiesterase 1 (TDP1): qHTS in cells in absence of CPT; further: nearly all actives have a fitted effect of over 55% in size
Conditions: DT40 Tdp1-/- hTDP1 cells, no CPT, ATP luminescence, 48 h; activity change, negative = growth inhibition: at 46.2 µM (top of the series)
Text: Human tyrosyl-DNA phosphodiesterase 1 (TDP1) is a novel repair gene, and we propose to use it as a new target for anticancer drug development. TDP1 is not an essential protein, but under treatment with topoisomerase I poison (camptothecin: CPT), TDP1 works as a critical factor for cell survival. To directly identify novel TDP1 inhibitors active in a cellular environment, we have knocked-out the Tdp1 gene in chicken DT40 cells (Tdp1-/-) and generated a complemented counterpart cells that contains a stable transfection of the human TDP1 gene (Tdp1-/-;hTDP1 cells). For the primary screen, Tdp1-/-;hTDP1 cells will be exposed to small molecules in the presence or absence of CPT, and their growth kinetics will be evaluated after 48 hours by measuring ATP activity. […] The hit compounds will then be evaluated in the presence or absence of CPT using Tdp1-/- cells. […] In tertiary assays, biochemical gel-based assays will be used to assess whether the hit compounds specifically target TDP1.
To this end, we have screened this cell line against the MLSMR in two primary screens. In one screen we add CPT and in the other we screen in the absence of CPT; this AID represents the screen where CPT was absent.
NIH Chemical Genomics Center [NCGC]
NIH Molecular Libraries Probe Centers Network [MLPCN]
Assay Submitter (PI): Yves Pommier, NCI
DT40-hTDP1 cells without 20 nM Camptothecin (add 20 microL of DMSO in 1 L of cell culture medium) were dispensed at 400 cells/5microL/well in tissue culture treated 1536-well white wall/solid bottom assay plates (Greiner Bio-One North America, NC, U.S.A.) using a Multidrop Combi 8 channel dispenser (Thermo Fisher, Waltham, MA, USA). 23 nL compounds and controls were transferred using the pin tool (Kalypsys, San Diego, CA, USA) to the assay plates. The assay plates were then incubated at 37 masculineC for a minimum 48 hr. Three microL of Cell Titer Glo solution was added to the plates and incubated at RT in dark for 30 min. Luminescence was read using ViewLux (Perkin Elmer) with 1 sec exposure slow speed, high gain and 2x binning.
On the % scale 0 is the no-effect control and ±100 the full control effect; potency means the concentration at half of the fitted maximal effect.

**Q.** Which “activity change, negative = growth inhibition” value does the source give for `COc1cccc2c(C)c(C(=O)O)[nH]c12` here?
**A.** Its value is -20.4%.

**Q.** For `Cc1cccc(C)c1NC(=O)C(Cl)C(=O)c1ccccc1` (centres undefined), which Potency is on record?
**A.** Its Potency is 7.31 µM (active).

**Q.** Which “activity change, negative = growth inhibition” value does the source give for `COc1ccc(C(=O)NCCc2ccc(S(N)(=O)=O)cc2)cc1OC` here?
**A.** Its value is -4.05%.

**Q.** With `O=C(c1cccc(Cl)c1)N1CCN(CCc2ccncc2)CC1` as the molecule, how does the “activity change, negative = growth inhibition” value read?
**A.** Its value is -11.9%.

**Q.** Which “activity change, negative = growth inhibition” value does the source give for `COc1ccc(OC)c(CNC(=O)C2CCCN(c3nc4ccccc4o3)C2)c1` (centres undefined) here?
**A.** The value was -18.9%.

**Q.** With `O=C(O)C1CCN(C(=O)OCc2ccccc2)CC1` as the molecule, how does the “activity change, negative = growth inhibition” value read?
**A.** Its value is 0.979%.

**Q.** For `COc1ccc(C)cc1N(CC(=O)NC(C)c1ccccc1)S(C)(=O)=O` (centres undefined), which “activity change, negative = growth inhibition” value is on record?
**A.** The value was 1.25%.

**Q.** With `N#Cc1c(C(F)(F)F)cc(-c2ccccc2)nc1SCC(=O)N1CCOCC1` as the molecule, how does the “activity change, negative = growth inhibition” value read?
**A.** The value was 17%.

**Q.** Which “activity change, negative = growth inhibition” value does the source give for `COc1cc(OC)c(C(=S)N2CCCC2)cc1OC` here?
**A.** Its value is -1.59%.

**Q.** With `O=C(Cn1[nH]c(=O)c2ccccc2c1=O)Nc1cccc(-c2nnc3n2CCCCC3)c1` as the molecule, how does the “activity change, negative = growth inhibition” value read?
**A.** The value was -11.3%.

**Q.** With `CNc1cncc(-c2ccc(NS(C)(=O)=O)cc2)n1` as the molecule, how does the Potency read?
**A.** Its Potency is 4.11 µM (active).

**Q.** For `C/C(=N\NC(=O)c1ccc2ccccc2c1)c1cccnc1`, which “activity change, negative = growth inhibition” value is on record?
**A.** The value was 5.16%.

**Q.** For `COc1ccccc1OCCNC(=O)CCNC(=O)c1ccccc1Cl`, which “activity change, negative = growth inhibition” value is on record?
**A.** The value was 4.86%.

**Q.** For `CC(C)c1nc2cc(C(=O)NC(C)c3cnn(C)c3)ccc2o1` (centres undefined), which “activity change, negative = growth inhibition” value is on record?
**A.** Its value is -0.753%.

**Q.** For `Oc1ccccc1CNc1ncc(Br)cc1Br`, which “activity change, negative = growth inhibition” value is on record?
**A.** Its value is -23.9%.

**Q.** Which “activity change, negative = growth inhibition” value does the source give for `Cc1ccsc1C(=O)OCC(=O)NCCc1ccccc1` here?
**A.** Its value is 1.34%.

**Q.** For `COc1ccc(CN2CCNC(=O)C2CC(=O)N(C)Cc2ccccn2)cc1OC` (centres undefined), which “activity change, negative = growth inhibition” value is on record?
**A.** The value was 1.2%.

**Q.** With `Cc1c(NC(=O)C(C)Oc2cccc(Cl)c2)c(=O)n(-c2ccccc2)n1C` (centres undefined) as the molecule, how does the “activity change, negative = growth inhibition” value read?
**A.** Its value is -5.95%.

**Q.** For `CCOc1ccc(-n2c(O)c(/C=N/Nc3nc(C)cc(C)n3)c3ccccc3c2=O)cc1`, which Potency is on record?
**A.** Its Potency is 3.26 µM (active).

**Q.** Which “activity change, negative = growth inhibition” value does the source give for `O=CN1CCN(C(=O)c2ccc3c(c2)OCO3)CC1` here?
**A.** The value was 17.6%.

**Q.** For `Cc1ccc2nnn(Cc3cccc(C(C)(C)C)c3O)c2c1`, which Potency is on record?
**A.** The Potency was 11.6 µM (active).

**Q.** Which “activity change, negative = growth inhibition” value does the source give for `CC1CCC2(CC1)NC(=O)N(CC(=O)NCc1ccco1)C2=O` (centres undefined) here?
**A.** The value was -3.31%.

**Q.** Which “activity change, negative = growth inhibition” value does the source give for `CNC(=O)c1sc(NCc2ccccc2OC)nc1C` here?
**A.** The value was -16.5%.

**Q.** For `CCOC(=O)c1sc(/N=C/C2=C(O)CC(C)(C)CC2=O)c(C(=O)OCC)c1C`, which “activity change, negative = growth inhibition” value is on record?
**A.** Its value is 2.25%.

**Q.** Which “activity change, negative = growth inhibition” value does the source give for `O=C1COc2ccc(C(=O)COC(=O)CCOc3ccccc3)cc2N1` here?
**A.** Its value is -3.08%.

**Q.** For `Cc1ccc(CCNC(=O)CN2C(=O)CSc3ccc(S(=O)(=O)N4CCOCC4)cc32)cc1`, which Potency is on record?
**A.** The Potency was 20.6 µM (active).

**Q.** Which “activity change, negative = growth inhibition” value does the source give for `COc1cc(OC)c(-n2c(C)cc(C=O)c2C)cc1Cl` here?
**A.** Its value is -14.2%.

**Q.** For `CCCCNC(=O)N(O)C1N(/N=C/c2ccc(N(C)C)cc2)C(=S)SC1(C)C` (centres undefined), which “activity change, negative = growth inhibition” value is on record?
**A.** The value was -11%.

**Q.** For `O=C(O)CCCn1c(=O)c2cccn2c2ccc(F)cc21`, which Potency is on record?
**A.** Its Potency is 7.31 µM (active).

**Q.** With `CCn1cc(-c2cc(C(=O)O)on2)c(C)n1` as the molecule, how does the “activity change, negative = growth inhibition” value read?
**A.** The value was 4.25%.

**Q.** With `O=C(Nc1ccccc1)Nc1ccccc1C(=O)NCc1ccco1` as the molecule, how does the “activity change, negative = growth inhibition” value read?
**A.** Its value is -17.1%.

**Q.** Which “activity change, negative = growth inhibition” value does the source give for `CCOC(=O)C1=C(O)CSC1=Nc1cccc(Cl)c1` here?
**A.** The value was 0.713%.

**Q.** For `COc1cc(CN2CCCC(C(=O)c3ccc(SC)cc3)C2)cc(Cl)c1O` (centres undefined), which Potency is on record?
**A.** Its Potency is 14.6 µM (active).

**Q.** Which “activity change, negative = growth inhibition” value does the source give for `C=CCOC(=O)C1=C[C@@H](c2ccc3c(c2)OCO3)C[C@@H](OCCCCO)O1` here?
**A.** The value was -79.5%.

**Q.** For `CCCCn1nc(C(=O)OCC(=O)Nc2sccc2C(N)=O)c2ccccc2c1=O`, which “activity change, negative = growth inhibition” value is on record?
**A.** The value was -22.1%.

**Q.** Which “activity change, negative = growth inhibition” value does the source give for `O=C(NC1CCC(O)CC1)c1ccccc1OCc1ccc(F)cc1` (centres undefined) here?
**A.** The value was 9.54%.

**Q.** Which “activity change, negative = growth inhibition” value does the source give for `CNS(=O)(=O)c1ccc(NC(=O)C2CC(=O)N(c3ccc(Cl)cc3)C2)cc1` (centres undefined) here?
**A.** The value was -25.9%.

**Q.** For `CCOC(=O)Cn1nnnc1C`, which “activity change, negative = growth inhibition” value is on record?
**A.** The value was -9.63%.

**Q.** For `Cc1cccc(OC(=O)c2sc3ncn(C)c(=O)c3c2C)c1`, which “activity change, negative = growth inhibition” value is on record?
**A.** Its value is -8.1%.

**Q.** Which “activity change, negative = growth inhibition” value does the source give for `C=CCSC1=C(C#N)C(c2cc(Br)c(O)c(OC)c2)CC(=O)N1` (centres undefined) here?
**A.** Its value is -1.88%.

**Q.** Which “activity change, negative = growth inhibition” value does the source give for `CCCCOC(=O)Nc1nnc(CC(=O)NCc2ccccc2)s1` here?
**A.** Its value is -11.9%.

**Q.** Which “activity change, negative = growth inhibition” value does the source give for `Cn1cccc1C(C#N)c1ccccc1C#N` (centres undefined) here?
**A.** Its value is -0.548%.

**Q.** For `COc1ccc(-c2cc(-c3ccc(F)cc3)nc3c2COc2ccccc2-3)cc1`, which “activity change, negative = growth inhibition” value is on record?
**A.** Its value is -23.6%.

**Q.** Which “activity change, negative = growth inhibition” value does the source give for `CC1CCN(S(=O)(=O)c2ccc3[nH]c(=O)ccc3c2)CC1` here?
**A.** Its value is -6.32%.

**Q.** With `CCOC(=O)N1CCC(NC(=O)CCc2ccccc2)CC1` as the molecule, how does the “activity change, negative = growth inhibition” value read?
**A.** Its value is -5.47%.

**Q.** For `O=C(Nc1c(-c2ccccc2)nc2c(Br)cc(Br)cn12)c1ccco1`, which “activity change, negative = growth inhibition” value is on record?
**A.** The value was -16.2%.

**Q.** With `CN(C(=O)COC(=O)c1cc(-c2ccco2)nc2ccccc12)C1CCS(=O)(=O)C1` (centres undefined) as the molecule, how does the “activity change, negative = growth inhibition” value read?
**A.** The value was 11%.

**Q.** Which “activity change, negative = growth inhibition” value does the source give for `Cc1ccccc1CN1CCNC(=O)C1CC(=O)NCCC1=CCCCC1` (centres undefined) here?
**A.** The value was 7.28%.

**Q.** With `CCC(C)Nc1oc(-c2ccc(COc3ccc(Cl)cc3)o2)nc1C#N` (centres undefined) as the molecule, how does the Potency read?
**A.** Its Potency is 23.1 µM (active).

**Q.** For `COc1cccc2c1CCC(NC(C)=O)C2=O` (centres undefined), which “activity change, negative = growth inhibition” value is on record?
**A.** Its value is -4.13%.

**Q.** For `Cc1occc1C(=O)Nc1cccc(S(=O)(=O)N2CCOCC2)c1`, which “activity change, negative = growth inhibition” value is on record?
**A.** The value was -21.2%.

**Q.** Which “activity change, negative = growth inhibition” value does the source give for `Cc1ccc2[nH]cc(CCCN3C(=O)c4ccccc4C3=O)c2c1` here?
**A.** Its value is -3.71%.

**Q.** Which “activity change, negative = growth inhibition” value does the source give for `O=C(O)C1CCN(C(=O)c2cc(F)cc3c2OCOC3)CC1` here?
**A.** The value was -1.32%.

**Q.** For `Cc1ccc(NC(=S)NCc2ccccc2Cl)c(C)c1`, which Potency is on record?
**A.** The Potency was 20.6 µM (active).

Source: PubChem BioAssay AID686978 (National Center for Advancing Translational Sciences (NCATS), 2013)
